Calls of active or inactive are those of the source. Rule for the calls: active = hit-call score of the fitted dose curve at least 0.9, where 1 is the maximum; inactive = score below 0.9.
test: ATG_MRE_CIS: Attagene CIS-FACTORIAL HepG2 Assay for human Metal Responsive Element (MRE) (AID 2282954); conditions: HepG2 MRE cis-reporter transcription, Attagene multiplex; actives raise or lower the signal
Description: ATG_CIS is a cell-based, multiplexed-readout assay that uses HepG2, a human liver cell line, with measurements taken at 24 hours after chemical dosing in a 24-well plate.ATG_MRE_CIS is one of 52 assay component(s) measured or calculated from the ATG_CIS assay. It is designed to make measurements of mRNA induction, a form of inducible reporter, as detected with fluorescence intensity signals by Reverse transcription polymerase chain reaction (RT-PCR) and Capillary electrophoresis technology.Data from the assay component ATG_MRE_CIS was analyzed into 1 assay endpoint. This assay endpoint, ATG_MRE_CIS, was analyzed with bidirectional fitting relative to DMSO as the negative control and baseline of activity. Using a type of inducible reporter, measures of mRNA for gain or loss-of-signal activity can be used to understand the reporter gene at the transcription factor-level as they relate to the gene MTF1. Furthermore, this assay endpoint can be referred to as a primary readout, because this assay has produced multiple assay endpoints where this one serves a reporter gene function. To generalize the intended target to other relatable targets, this assay endpoint is annotated to the dna binding intended target family, where the subfamily is zinc finger.
Human liver HepG2 cells are transiently transfected with multiple reporter transcription units (MRTUs) in 6-well plates using FuGene 6 reagent (Roche; 3 ml FuGene/1 mg DNA). The MRTU constructs are regulated by a cis-regulating element (promoter). […] A major difference between the CIS and TRANS system is that in CIS activities of endogenous TFs are measured, whereas the TRANS assay evaluates changes in activities of exogenous, chimeric NR-Gal4 proteins. […] At the end of 24 hour incubation, total RNA was isolated using TriZol reagent (Invitrogen). The isolated RNA is then reverse-transcribed using oligo(dT) primer and Mo-MLV reverse transcriptase (Invitrogen) with DNAse I (Ambion) treatment for 30 min. The one-tenth of the produced cDNA was amplified by PCR using Taq DNA polymerase (Invitrogen) and two reporter sequence-specific primers. The PCR products were fluorescently labeled by primer extension with 6-arboxyfluorescein (6-FAM) 5'-labeled reporter sequence-specific primer (2 min at 95 C, 20 s at 68 C and 10 min at 72 C) and these products were digested with 5U of HpaI (New England Biolabs) for 2h at 37 C. The fragments were purified using Qiaquick PCR columns (Qiagen), analyzed on an ABI 3130xL genetic analyzer (Applied Biosystems) with peak positions identified by using a set of X-rhodamine (ROX)-labeled MapMarker1000 molecular weight standards (BioVentures). The raw capillary electrophoresis data was processed using Attagraph software (Attagene).

Row | Structure (SMILES) | outcome | AC50
1 | OCC(O)CC(F)(F)C(F)(F)C(F)(F)C(F)(F)F (stereo not given) | inactive | 
2 | CN1CN(C)CN(C)C1 |  | 182 µM (active)
3 | Brc1ccccn1 | inactive | 
4 | CC1=CCC2C(=O)OC(=O)C2C1 (stereo not given) | inactive | 
5 | Cc1ccc(O)cn1 | inactive | 
6 | CCN(CC)c1ccc(C=O)c(O)c1 |  | 52.2 µM (active)
7 | CCN=c1cc2oc3cc(NCC)c(C)cc3c(-c3ccccc3C(=O)OCC)c-2cc1C |  | 9.29 µM (active)
8 | C=CC(=O)OCC(F)(F)C(F)(F)C(F)(F)C(F)(F)C(F)(F)C(F)(F)C(F)(F)C(F)F |  | 231 µM (active)
9 | O=C1C=CC(=O)N1c1ccc(Cc2ccc(N3C(=O)C=CC3=O)cc2)cc1 | inactive | 
10 | CNS(=O)(=O)C(F)(F)C(F)(F)C(F)(F)C(F)(F)C(F)(F)C(F)(F)C(F)(F)C(F)(F)F | inactive | 
11 | CCC/C=C/CO | inactive | 
12 | CCCCCC/C=C/CCCCCCCC(=O)O | inactive | 
13 | O=C(O)CCC(F)(F)C(F)(F)C(F)(F)C(F)(F)C(F)(F)C(F)(F)C(F)(F)F | inactive | 
14 | CCOCOCC | inactive | 
15 | Oc1ccc2c(c1)CCC2 | inactive | 
16 | CCC(=O)OC(C)c1ccccc1 (stereo not given) | inactive | 
17 | Cc1cc(=O)[nH]c(C(C)C)n1 | inactive | 
18 | N#Cc1ccccc1O | inactive | 
19 | COc1ccccc1C=O | inactive | 
20 | CN(C(=O)C(F)(F)C(F)(F)C(F)(F)F)[Si](C)(C)C | inactive | 

Row | Structure (SMILES) | outcome | AC50
21 | O=S(=O)(O)CCC(F)(F)C(F)(F)C(F)(F)C(F)(F)C(F)(F)C(F)(F)C(F)(F)C(F)(F)F | inactive | 
22 | CCn1c2ccccc2c2ccccc21 |  | 73.9 µM (active)
23 | Cc1cc(O)c(C(C)(C)C)cc1C(C)(C)C |  | 18 µM (active)
24 | NS(=O)(=O)C(F)(F)C(F)(F)C(F)(F)C(F)(F)C(F)(F)C(F)(F)F |  | 59 µM (active)
25 | CC1CCCCC1 | inactive | 
26 | CC(C)C(=O)OCc1ccccc1 | inactive | 
27 | CC(C)(C)c1cc(CCC(=O)OCC(COC(=O)CCc2cc(C(C)(C)C)c(O)c(C(C)(C)C)c2)(COC(=O)CCc2cc(C(C)(C)C)c(O)c(C(C)(C)C)c2)COC(=O)CCc2cc(C(C)(C)C)c(O)c(C(C)(C)C)c2)cc(C(C)(C)C)c1O | inactive | 
28 | O=S(=O)(O)c1ccc(Cl)cc1 | inactive | 
29 | O=C1OC(=O)c2ccc3c4c(ccc1c24)C(=O)OC3=O | inactive | 
30 | CCOC(=O)C1CC(=O)C(=C(O)C2CC2)C(=O)C1 (stereo not given) | inactive | 
31 | O=C(O)C(F)(F)OC(F)(F)C(F)(F)OC(F)(F)C(F)(F)OC(F)(F)F | inactive | 
32 | CC(C)=CCCC(C)O (stereo not given) | inactive | 
33 | OCC(F)(F)C(F)(F)C(F)(F)C(F)(F)C(F)(F)C(F)(F)C(F)(F)C(F)(F)CO | inactive | 
34 | CC(C)OC(=O)COc1ccc(Cl)cc1Cl | inactive | 
35 | O=C(F)C1(F)C(F)(F)C(F)(F)C(F)(F)C(F)(F)C1(F)F | inactive | 
36 | CCCCCCCCCCCCCCCCC | inactive | 
37 | O=C(Cl)c1ccc(Cl)cc1Cl | inactive | 
38 | CCCCOC(=O)[C@H](C)O | inactive | 
39 | O=C(Cl)C(F)(F)C(F)(F)C(F)(F)C(F)(F)C(F)(F)C(F)(F)F | inactive | 
40 | O=C(O)C(F)(F)C(F)(F)C(F)(F)C(F)(F)C(F)(F)C(F)(F)C(F)F | inactive | 

Reference: PubChem BioAssay (EPA / NIEHS)
